Results filed as inconclusive are left out. Calls of active or inactive are those of the source. The calls were made as follows, unless noted: active = hit-call score of the fitted dose curve at least 0.9, where 1 is the maximum; inactive = score below 0.9.
Legend:
[1] = read-out: Macrophage colony-stimulating factor (MCSF), CSF1 (gene 1435); experiment: BSK_LPS_MCSF: BioMAP Diversity Plus: LPS Assay for Macrophage colony-stimulating factor (MCSF) Biomarker Activity (AID 2283083); details: primary human HUVEC with PBMC; actives raise or lower the signal
In short: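 HUVEC–PBMC co-culture, M-CSF measured by ELISA 24 h after chemical dosing. Fitted in both directions relative to DMSO as negative control; overt cytotoxicity assessed by SRB total-protein staining in parallel cultures.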

[2] = read-out: Tissue Factor, F3 (gene 2152); experiment: BSK_LPS_TissueFactor: BioMAP Diversity Plus: LPS Assay for Tissue Factor Biomarker Activity (AID 2283084); details: primary human HUVEC with PBMC; actives raise or lower the signal
In short: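 Human umbilical vein endothelial cells co-cultured with PBMC were dosed with compound. Cell-surface CD142 was measured by ELISA 24 h later. Activity was fitted bidirectionally against DMSO, with SRB total-protein staining in parallel cultures for cytotoxicity.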

[3] = read-out: Tumor necrosis factor (Homo sapiens) (UniProt P01375); experiment: BSK_LPS_TNFa: BioMAP Diversity Plus: LPS Assay for Tumour Necrosis Factor alpha (TNFa) Biomarker Activity (AID 2283085); details: primary human HUVEC with PBMC; actives raise or lower the signal
In short: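 Primary human vascular co-culture of HUVEC and PBMC; TNFa ELISA 24 h after treatment, analysed as increase or decrease relative to DMSO control.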

[4] = read-out: Vascular cell adhesion molecule 1 (VCAM1), VCAM1 (gene 7412); experiment: BSK_LPS_VCAM1: BioMAP Diversity Plus: LPS Assay for Vascular cell adhesion molecule 1 (VCAM1) Biomarker Activity (AID 2283086); details: primary human HUVEC with PBMC; actives raise or lower the signal
In short: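 Primary human vascular co-culture (umbilical vein endothelium plus PBMC) stimulated with LPS received chemical; 24 h later VCAM-1 was read by ELISA. Overt cytotoxicity was assessed by sulforhodamine B staining of parallel cultures at the same time point.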

CD38, CD38 (gene 952) = experiment: BSK_SAg_CD38: BioMAP Diversity Plus: SAg Assay for CD38 Biomarker Activity (AID 2283087); details: primary human HUVEC with PBMC; actives raise or lower the signal
In short: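 Fluorescence ELISA of cell-surface CD38 served as the read-out, with either increase or decrease fitted against DMSO controls. Cells were a human umbilical vein endothelium plus PBMC co-culture under SEB/TSST-1 stimulation, measured 24 h after dosing.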

CD40, CD40 (gene 958) = experiment: BSK_SAg_CD40: BioMAP Diversity Plus: SAg Assay for CD40 Biomarker Activity (AID 2283088); details: primary human HUVEC with PBMC; actives raise or lower the signal
In short: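 HUVEC plus PBMC co-culture, superantigen-activated, with CD40 read by ELISA 24 h after dosing. Curves fitted in both directions against DMSO. Overt cytotoxicity checked by parallel SRB total-protein staining.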

CD69, CD69 (gene 969) = experiment: BSK_SAg_CD69: BioMAP Diversity Plus: SAg Assay for CD69 Biomarker Activity (AID 2283089); details: primary human HUVEC with PBMC; actives raise or lower the signal
In short: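 HUVEC co-cultured with PBMC were dosed with chemical, and CD69 was measured by ELISA with fluorescence read-out 24 h later. Bidirectional curve fitting used DMSO as negative control and activity baseline.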

[5] = read-out: Monocyte Chemoattractant Protein-1 (MCP1), CCL2 (gene 6347); experiment: BSK_SAg_MCP1: BioMAP Diversity Plus: SAg Assay for Monocyte Chemoattractant Protein-1 (MCP1) Biomarker Activity (AID 2283090); details: primary human HUVEC with PBMC; actives raise or lower the signal
In short: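 MCP-1 levels in the endothelial–PBMC SAg co-culture were quantified by ELISA at 24 h post-dosing; both increases and decreases versus DMSO scored. Cytotoxicity monitored by SRB total protein in parallel cultures.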

[6] = read-out: E-selectin (Homo sapiens) (UniProt P16581); experiment: BSK_SAg_Eselectin: BioMAP Diversity Plus: SAg Assay for Eselectin Biomarker Activity (AID 2283091); details: primary human HUVEC with PBMC; actives raise or lower the signal
In short: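 Human umbilical vein endothelial cells co-cultured with peripheral blood mononuclear cells, SAg system. E-selectin is measured by ELISA 24 h after dosing and fitted bidirectionally against DMSO. Cytotoxicity is checked by SRB staining of parallel cultures.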

[7] = read-out: Monokine induced gamma interferon (MIG), CXCL9 (gene 4283); experiment: BSK_SAg_MIG: BioMAP Diversity Plus: SAg Assay for Monokine induced gamma interferon (MIG) Biomarker Activity (AID 2283092); details: primary human HUVEC with PBMC; actives raise or lower the signal
In short: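 HUVEC plus human PBMC co-culture, chemicals dosed and MIG (CXCL9) quantified by ELISA at 24 h. Bidirectional curve fitting against DMSO as negative control and baseline, so both gain and loss of signal count as activity.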

[8] = BSK_SAg_PBMCCytotoxicity: PBMC Cytotoxicity Assessment in the BioMAP Diversity Plus: SAg Assay (AID 2283093); details: primary human HUVEC with PBMC;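 also: PBMC viability measured as Alamar Blue reduction fluorescence at 546/580 nm; fitted both ways against DMSO so a hit may be loss or gain of signal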
In short: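 Human umbilical vein endothelial cells co-cultured with PBMC; PBMC (75,000/well) pre-treated with compound 1 h, then activated with SEB and TSST-1 (20 ng/mL final each) for 90 h. Alamar Blue added 6 h, fluorescence 546/580 nm; bidirectional fit versus DMSO.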

[9] = read-out: Interleukin-8 (IL8), CXCL8 (gene 3576); experiment: BSK_SAg_IL8: BioMAP Diversity Plus: SAg Assay for Interleukin-8 (IL8) Biomarker Activity (AID 2283094); details: primary human HUVEC with PBMC; actives raise or lower the signal
In short: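 In this co-culture of human umbilical vein endothelium with peripheral blood mononuclear cells, IL-8 is assayed by ELISA at 24 h. DMSO serves as baseline for bidirectional curve fitting.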

[10] = BSK_SAg_Proliferation: Cell Proliferation Assessment in the BioMAP Diversity Plus: SAg Assay (AID 2283095); details: primary human HUVEC with PBMC;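 also: relative cell number as total protein by SRB absorbance in sub-confluent culture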
In short: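 Readout is SRB-stained protein (560 nm) in a primary human HUVEC and PBMC co-culture; sub-confluent cultures are read at 96 h. Activity is fitted bidirectionally using DMSO as baseline.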

[11] = BSK_SAg_SRB: Viability Assessment in the BioMAP Diversity Plus: SAg Assay (AID 2283096); details: primary human HUVEC with PBMC;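 also: cells read one day after compound addition; hits may be either gain or loss of signal compared with DMSO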
In short: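 Endothelial/PBMC primary human co-culture; compound 24 h; fix 10% TCA, stain 0.1% SRB, A560; protein content as cytotoxicity proxy; bidirectional curve fit, DMSO = baseline.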

[12] = BSK_LPS_PGE2: BioMAP Diversity Plus: LPS Assay for Prostaglandin E2 (PGE2) Biomarker Activity (AID 2283082); details: primary human HUVEC with PBMC; actives raise or lower the signal;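 as to AC50: secreted prostaglandin E2 measured by ELISA in LPS-stimulated co-culture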
In short: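 Endpoint derived from bidirectional curve fitting versus DMSO of ELISA-measured PGE2 in LPS-stimulated human primary vascular co-culture (HUVEC with PBMC) harvested at 24 h.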

[13] = target: human CYP1A2, CYP1A2 (gene 1544) (UniProt P05177); experiment: NVS_ADME_hCYP1A2: NovaScreen (NVS) CYP450-related Enzyme Activity (ADME) Assay for human CYP1A2 (AID 2283102; active = hit-call score of the fitted dose curve at least 0.9, where 1 is the maximum)
In short: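 Recombinant human CYP1A2 from insect cells, cell-free, fluorogenic substrate; read 0.5 h after dosing with loss of fluorescence signal indicating inhibition. Primary screen in duplicate at 10 uM, acetonitrile as negative control.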

[14] = target: human CYP2B6, CYP2B6 (gene 1555) (UniProt P20813); experiment: NVS_ADME_hCYP2B6: NovaScreen (NVS) CYP450-related Enzyme Activity (ADME) Assay for human CYP2B6 (AID 2283101; active = hit-call score of the fitted dose curve at least 0.9, where 1 is the maximum)
In short: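 Recombinant human CYP2B6 with fluorogenic substrate, read by fluorescence intensity 1 h after dosing. Primary screen in duplicate at 10 uM, actives followed in concentration series; signal loss relative to acetonitrile control.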

Measured: AC50

Sequence of E-selectin (Homo sapiens) (P16581 whole entry, looked up): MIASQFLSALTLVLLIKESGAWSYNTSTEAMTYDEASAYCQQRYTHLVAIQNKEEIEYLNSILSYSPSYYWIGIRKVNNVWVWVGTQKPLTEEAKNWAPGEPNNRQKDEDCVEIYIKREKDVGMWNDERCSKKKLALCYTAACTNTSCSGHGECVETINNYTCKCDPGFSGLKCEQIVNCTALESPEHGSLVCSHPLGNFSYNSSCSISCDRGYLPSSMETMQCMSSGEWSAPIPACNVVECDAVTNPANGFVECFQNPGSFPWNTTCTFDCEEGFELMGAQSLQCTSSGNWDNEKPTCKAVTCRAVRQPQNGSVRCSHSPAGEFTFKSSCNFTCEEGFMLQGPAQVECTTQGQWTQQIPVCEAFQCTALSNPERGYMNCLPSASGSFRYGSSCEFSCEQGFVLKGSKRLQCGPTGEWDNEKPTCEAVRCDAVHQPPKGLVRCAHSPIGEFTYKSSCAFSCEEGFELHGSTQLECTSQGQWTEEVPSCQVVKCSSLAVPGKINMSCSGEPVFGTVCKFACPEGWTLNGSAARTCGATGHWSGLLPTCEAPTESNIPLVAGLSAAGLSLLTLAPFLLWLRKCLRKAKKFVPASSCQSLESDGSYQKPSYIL
Sequence of Tumor necrosis factor (Homo sapiens) (P01375 whole entry, looked up): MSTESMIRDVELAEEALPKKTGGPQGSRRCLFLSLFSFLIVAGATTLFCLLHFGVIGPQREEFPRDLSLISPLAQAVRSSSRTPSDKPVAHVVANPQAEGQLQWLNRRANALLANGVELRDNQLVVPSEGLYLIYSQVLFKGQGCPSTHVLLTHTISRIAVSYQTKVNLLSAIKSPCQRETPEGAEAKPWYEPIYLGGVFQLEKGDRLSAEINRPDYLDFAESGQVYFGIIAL
Sequence of human CYP2B6, CYP2B6 (gene 1555) (P20813 whole entry, looked up): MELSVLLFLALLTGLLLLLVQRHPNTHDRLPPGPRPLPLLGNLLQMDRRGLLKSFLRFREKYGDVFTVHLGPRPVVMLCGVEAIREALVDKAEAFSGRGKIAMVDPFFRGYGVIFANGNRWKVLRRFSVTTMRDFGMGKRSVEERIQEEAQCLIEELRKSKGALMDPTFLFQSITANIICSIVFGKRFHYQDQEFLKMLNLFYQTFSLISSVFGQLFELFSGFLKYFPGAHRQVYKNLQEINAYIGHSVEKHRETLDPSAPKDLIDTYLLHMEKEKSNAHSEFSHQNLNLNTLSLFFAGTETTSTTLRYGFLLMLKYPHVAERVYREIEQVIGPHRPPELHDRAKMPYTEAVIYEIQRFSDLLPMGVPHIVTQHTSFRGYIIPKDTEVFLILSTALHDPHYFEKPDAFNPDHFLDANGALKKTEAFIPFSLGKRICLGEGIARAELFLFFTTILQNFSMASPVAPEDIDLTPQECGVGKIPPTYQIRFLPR
Sequence of human CYP1A2, CYP1A2 (gene 1544) (P05177 whole entry, looked up): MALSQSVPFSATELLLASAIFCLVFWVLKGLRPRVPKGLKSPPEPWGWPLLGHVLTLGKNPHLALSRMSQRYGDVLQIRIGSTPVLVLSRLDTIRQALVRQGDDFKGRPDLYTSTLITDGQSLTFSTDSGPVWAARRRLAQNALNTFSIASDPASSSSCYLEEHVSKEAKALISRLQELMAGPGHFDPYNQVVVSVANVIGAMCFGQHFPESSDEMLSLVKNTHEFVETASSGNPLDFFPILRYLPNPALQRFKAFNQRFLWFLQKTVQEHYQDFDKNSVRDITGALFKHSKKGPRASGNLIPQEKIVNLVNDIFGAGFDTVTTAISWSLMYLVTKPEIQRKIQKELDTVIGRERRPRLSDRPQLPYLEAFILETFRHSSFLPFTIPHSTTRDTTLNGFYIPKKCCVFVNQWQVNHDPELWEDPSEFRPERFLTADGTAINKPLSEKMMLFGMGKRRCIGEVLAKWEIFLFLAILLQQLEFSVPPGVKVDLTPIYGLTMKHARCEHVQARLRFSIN

Nc1nc(N)c2nc(CNc3ccc(C(=O)N[C@@H](CCC(=O)O)C(=O)O)cc3)cnc2n1
active: [10] 3.22 µM
not listed: [12] | [13] | [14]
inactive: all other assays above

CC1(C)CC(N=C=O)CC(C)(CN=C=O)C1 (stereo not drawn)
not listed: [7] | [14]
inactive: all other assays above

COc1cc(C=O)ccc1O
not listed: [12] | [13] | [14]
inactive: all other assays above

NCC1(Cc2noc(=O)[nH]2)CCCCC1
not listed: [7] | [13] | [14]
inactive: all other assays above

O=[N+]([O-])C(CO)(CO)CO
active: [10] 17.8 µM
not listed: [12] | [13] | [14]
inactive: all other assays above

Cc1ccc(N(C)C)cc1
not listed: [7] | [13] | [14]
inactive: all other assays above

CC=Cc1ccc(O)c(OC)c1
active: [12] 6.95 µM | [2] 2.82 µM
not listed: [7] | [13]
inactive: all other assays above

CCCCCCCC=O
not listed: [7] | [13] | [14]
inactive: all other assays above

CC1(C)NC(=O)NC1=O
not listed: [7] | [13] | [14]
inactive: all other assays above

Reference: PubChem BioAssay (EPA / NIEHS)
